What all share (set-up): scale not given: direction of the effect not stated beside the values
Assay [1] deals with Protein translocase subunit SecA (Escherichia coli (strain K12)) (UniProt P10408). The assay can be described thus: Assay to Identify E. coli SecA ATPase Inhibitors. The assay is classed as functional. Conditions: 30 µM.
Assay [2] deals with T1, Ubiquitin-activating enzyme e1, putative (Leishmania donovani (strain BPK282A1)) (UniProt E9BSI1).
T1 sequence (whole entry): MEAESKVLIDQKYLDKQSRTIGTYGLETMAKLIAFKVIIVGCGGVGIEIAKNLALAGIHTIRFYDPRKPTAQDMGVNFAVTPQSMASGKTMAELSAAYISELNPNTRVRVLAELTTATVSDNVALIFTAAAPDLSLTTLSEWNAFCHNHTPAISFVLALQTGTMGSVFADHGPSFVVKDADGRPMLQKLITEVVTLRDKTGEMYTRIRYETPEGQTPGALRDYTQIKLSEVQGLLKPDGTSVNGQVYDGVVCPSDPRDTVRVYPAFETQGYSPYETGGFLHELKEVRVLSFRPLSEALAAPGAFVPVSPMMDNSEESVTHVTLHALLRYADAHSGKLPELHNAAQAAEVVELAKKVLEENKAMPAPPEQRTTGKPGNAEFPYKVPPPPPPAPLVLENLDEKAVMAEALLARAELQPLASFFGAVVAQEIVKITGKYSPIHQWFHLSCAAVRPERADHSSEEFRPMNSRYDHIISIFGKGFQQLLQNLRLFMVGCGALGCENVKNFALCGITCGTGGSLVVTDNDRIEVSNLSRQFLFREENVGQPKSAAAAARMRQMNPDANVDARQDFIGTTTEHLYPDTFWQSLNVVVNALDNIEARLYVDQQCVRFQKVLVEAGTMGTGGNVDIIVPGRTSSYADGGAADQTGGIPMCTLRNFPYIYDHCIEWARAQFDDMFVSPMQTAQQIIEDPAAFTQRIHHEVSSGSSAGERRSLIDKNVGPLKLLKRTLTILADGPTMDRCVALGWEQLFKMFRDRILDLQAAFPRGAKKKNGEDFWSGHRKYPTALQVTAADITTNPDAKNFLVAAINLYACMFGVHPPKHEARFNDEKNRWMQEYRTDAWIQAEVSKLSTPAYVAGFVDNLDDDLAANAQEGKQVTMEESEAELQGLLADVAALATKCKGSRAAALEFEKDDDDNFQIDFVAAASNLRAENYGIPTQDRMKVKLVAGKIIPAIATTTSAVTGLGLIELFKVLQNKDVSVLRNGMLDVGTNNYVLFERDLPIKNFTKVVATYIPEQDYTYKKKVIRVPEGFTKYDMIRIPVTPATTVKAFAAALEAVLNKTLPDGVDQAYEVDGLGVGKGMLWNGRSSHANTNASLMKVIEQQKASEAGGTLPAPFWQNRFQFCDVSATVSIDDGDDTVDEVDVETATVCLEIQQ
Briefly: Leishmania donovani Ubiquitin Activating Enzyme (LdE1). The format is functional. Conditions: 30 µM.

Assay [3] has as its target AMP-activated protein kinase, AMPK (Homo sapiens) (UniProt P54646+O43741+P54619+Q9UGJ0+Q9Y478+Q13131+Q9UGI9). Briefly: AMP-dependent Kinase enzyme assay. An in vitro enzyme assay that detects ADP turnover that is directly proportional to AMPK activity. This uses naive AMPK that is activated during the assay with MK-8722. The assay is classed as functional. Conditions: 30 µM.

The target in assay [4] is Sialic acid-binding Ig-like lectin 9 (Homo sapiens) (UniProt Q9Y336). The assay can be described thus: Hs-Siglec9 ALPHAscreen SOP 20170721. Conditions: 10 µM.
Another assay concerns Trypanosoma cruzi. The assay can be described thus: Trypanosoma cruzi phosphomannomutase and mannose-1-phosphate guanylyltransferase assay. The assay is classed as functional. Conditions: 10 µM.
The target in assay [5] is T2, Arginase-2, mitochondrial (Homo sapiens) (UniProt P78540).
T2 sequence (whole entry): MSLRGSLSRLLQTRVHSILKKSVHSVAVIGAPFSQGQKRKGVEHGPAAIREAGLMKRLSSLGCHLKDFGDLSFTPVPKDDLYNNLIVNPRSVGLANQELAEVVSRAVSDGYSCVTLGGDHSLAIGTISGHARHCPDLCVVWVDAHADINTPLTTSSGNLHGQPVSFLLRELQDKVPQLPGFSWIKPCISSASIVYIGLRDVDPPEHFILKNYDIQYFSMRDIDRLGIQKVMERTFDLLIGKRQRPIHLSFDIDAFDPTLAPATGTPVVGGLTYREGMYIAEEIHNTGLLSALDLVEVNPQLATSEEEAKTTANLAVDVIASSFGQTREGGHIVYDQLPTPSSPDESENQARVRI
The assay can be described thus: in vitro enzyme assay to detect the production of urea directly proportional to the activity of Arginase II. Note: in the data most compounds retested in dose-response had high values. The assay is classed as functional. Conditions: 33.3 µM.

In assay [6] the target is T3, Proteasome subunit beta (Trypanosoma cruzi) (UniProt O96673).
T3 sequence (whole entry): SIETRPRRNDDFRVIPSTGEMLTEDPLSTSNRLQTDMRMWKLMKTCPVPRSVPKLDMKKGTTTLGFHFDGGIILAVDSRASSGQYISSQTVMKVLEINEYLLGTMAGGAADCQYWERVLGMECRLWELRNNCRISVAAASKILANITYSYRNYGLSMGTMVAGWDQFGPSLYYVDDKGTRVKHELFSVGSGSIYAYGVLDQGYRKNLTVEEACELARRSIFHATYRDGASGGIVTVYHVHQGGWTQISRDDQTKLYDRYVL
Briefly: Trypanosoma cruzi proteasome chymotrypsin-like activity (TcProtChymo) assay. Note: in the data most compounds retested in dose-response had high values. The assay is classed as functional. Conditions: 9.37 µM.

For a further assay, the species on record is Homo sapiens. Briefly: To identify inhibition of the IFN signalling (Jak-Stat) pathway via expression of an eGFP reporter gene under the control of an IFN-stimulated response element (ISRE) containing MxA promoter. The format is functional. Conditions: 30 µM.
The target of assay [7] is T4, Tyrosyl-tRNA synthetase, putative (Trypanosoma cruzi (strain CL Brener)) (UniProt Q4DSP6).
T4 sequence (whole entry): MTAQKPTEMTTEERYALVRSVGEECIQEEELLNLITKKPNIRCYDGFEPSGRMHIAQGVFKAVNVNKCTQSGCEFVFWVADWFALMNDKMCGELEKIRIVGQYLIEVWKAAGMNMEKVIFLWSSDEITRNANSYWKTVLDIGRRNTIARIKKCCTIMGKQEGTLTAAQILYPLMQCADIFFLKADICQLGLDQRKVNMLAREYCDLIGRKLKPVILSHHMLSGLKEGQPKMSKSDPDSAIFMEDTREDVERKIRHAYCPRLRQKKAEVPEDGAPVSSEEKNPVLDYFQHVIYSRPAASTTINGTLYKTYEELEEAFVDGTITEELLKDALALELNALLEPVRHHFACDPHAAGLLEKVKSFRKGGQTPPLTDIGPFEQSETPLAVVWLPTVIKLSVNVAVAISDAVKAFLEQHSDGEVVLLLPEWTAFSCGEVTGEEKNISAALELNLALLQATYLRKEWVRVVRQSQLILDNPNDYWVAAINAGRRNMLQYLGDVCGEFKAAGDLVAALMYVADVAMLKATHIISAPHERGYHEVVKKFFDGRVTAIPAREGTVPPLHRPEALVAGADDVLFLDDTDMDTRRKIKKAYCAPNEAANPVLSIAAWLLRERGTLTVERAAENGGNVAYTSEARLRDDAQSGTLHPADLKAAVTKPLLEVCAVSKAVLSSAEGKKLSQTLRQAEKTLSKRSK
The assay can be described thus: Trypanosoma cruzi tyrosyl tRNA synthetase (TcYRS) _High Tyrosine SOP. Note: in the data most compounds retested in dose-response had high values. The assay is classed as functional. Conditions: 30 µM.

In assay [8] the target is T4, Tyrosyl-tRNA synthetase, putative (Trypanosoma cruzi (strain CL Brener)). The assay can be described thus: Trypanosoma cruzi tyrosyl tRNA synthetase (TcYRS) SOP. The assay is classed as functional. Conditions: 30 µM.
In assay [9] the target is Chromo domain-containing protein 1 (Saccharomyces cerevisiae (strain ATCC 204508 / S288c) (Baker's yeast)) (UniProt P32657). Briefly: ScCHD-1 Enzyme Inhibition Assay. Note: in the data most compounds retested in dose-response had high values. The format is functional. Conditions: 30 µM.

For some of these results: Potency and affinity values are given separately.

Protein translocase subunit SecA (Escherichia coli (strain K12)), sequence (P10408 whole entry): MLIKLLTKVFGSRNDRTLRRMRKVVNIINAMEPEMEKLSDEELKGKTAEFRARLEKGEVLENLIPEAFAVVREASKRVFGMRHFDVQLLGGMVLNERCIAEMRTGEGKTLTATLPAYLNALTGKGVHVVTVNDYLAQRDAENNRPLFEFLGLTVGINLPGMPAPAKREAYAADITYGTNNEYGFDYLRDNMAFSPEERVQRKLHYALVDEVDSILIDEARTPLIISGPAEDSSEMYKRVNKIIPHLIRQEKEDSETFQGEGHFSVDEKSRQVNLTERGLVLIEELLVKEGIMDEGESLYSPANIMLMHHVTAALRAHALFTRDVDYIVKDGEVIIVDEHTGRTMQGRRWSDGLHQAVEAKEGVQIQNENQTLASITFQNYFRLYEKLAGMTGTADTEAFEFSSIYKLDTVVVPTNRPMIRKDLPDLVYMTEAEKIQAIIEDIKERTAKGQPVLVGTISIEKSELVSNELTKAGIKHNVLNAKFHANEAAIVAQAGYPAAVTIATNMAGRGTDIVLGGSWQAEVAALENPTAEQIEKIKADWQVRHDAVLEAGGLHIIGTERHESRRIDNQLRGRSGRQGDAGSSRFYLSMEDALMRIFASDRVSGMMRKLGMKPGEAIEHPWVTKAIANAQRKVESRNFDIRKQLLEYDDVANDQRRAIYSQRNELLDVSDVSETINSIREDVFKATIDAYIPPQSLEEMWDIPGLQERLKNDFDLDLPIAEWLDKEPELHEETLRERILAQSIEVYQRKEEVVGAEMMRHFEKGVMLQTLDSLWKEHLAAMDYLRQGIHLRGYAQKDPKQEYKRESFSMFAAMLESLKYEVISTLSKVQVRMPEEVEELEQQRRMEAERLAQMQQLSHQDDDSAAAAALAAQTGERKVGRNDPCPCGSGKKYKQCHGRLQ
Sialic acid-binding Ig-like lectin 9 (Homo sapiens), sequence (Q9Y336 whole entry): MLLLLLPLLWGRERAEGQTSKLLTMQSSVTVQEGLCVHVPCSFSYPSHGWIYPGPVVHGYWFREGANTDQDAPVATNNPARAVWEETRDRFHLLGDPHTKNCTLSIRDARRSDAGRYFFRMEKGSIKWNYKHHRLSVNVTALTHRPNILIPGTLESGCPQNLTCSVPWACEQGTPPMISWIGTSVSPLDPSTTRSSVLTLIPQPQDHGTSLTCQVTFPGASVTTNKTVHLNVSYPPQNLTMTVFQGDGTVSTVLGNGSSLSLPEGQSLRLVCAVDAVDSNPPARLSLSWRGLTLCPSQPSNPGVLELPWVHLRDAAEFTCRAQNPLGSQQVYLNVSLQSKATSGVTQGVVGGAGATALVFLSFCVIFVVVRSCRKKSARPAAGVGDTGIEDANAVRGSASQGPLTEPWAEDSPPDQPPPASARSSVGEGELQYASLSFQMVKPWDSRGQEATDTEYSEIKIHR
Chromo domain-containing protein 1 (Saccharomyces cerevisiae (strain ATCC 204508 / S288c) (Baker's yeast)), sequence (P32657 whole entry, the tested form may be a part): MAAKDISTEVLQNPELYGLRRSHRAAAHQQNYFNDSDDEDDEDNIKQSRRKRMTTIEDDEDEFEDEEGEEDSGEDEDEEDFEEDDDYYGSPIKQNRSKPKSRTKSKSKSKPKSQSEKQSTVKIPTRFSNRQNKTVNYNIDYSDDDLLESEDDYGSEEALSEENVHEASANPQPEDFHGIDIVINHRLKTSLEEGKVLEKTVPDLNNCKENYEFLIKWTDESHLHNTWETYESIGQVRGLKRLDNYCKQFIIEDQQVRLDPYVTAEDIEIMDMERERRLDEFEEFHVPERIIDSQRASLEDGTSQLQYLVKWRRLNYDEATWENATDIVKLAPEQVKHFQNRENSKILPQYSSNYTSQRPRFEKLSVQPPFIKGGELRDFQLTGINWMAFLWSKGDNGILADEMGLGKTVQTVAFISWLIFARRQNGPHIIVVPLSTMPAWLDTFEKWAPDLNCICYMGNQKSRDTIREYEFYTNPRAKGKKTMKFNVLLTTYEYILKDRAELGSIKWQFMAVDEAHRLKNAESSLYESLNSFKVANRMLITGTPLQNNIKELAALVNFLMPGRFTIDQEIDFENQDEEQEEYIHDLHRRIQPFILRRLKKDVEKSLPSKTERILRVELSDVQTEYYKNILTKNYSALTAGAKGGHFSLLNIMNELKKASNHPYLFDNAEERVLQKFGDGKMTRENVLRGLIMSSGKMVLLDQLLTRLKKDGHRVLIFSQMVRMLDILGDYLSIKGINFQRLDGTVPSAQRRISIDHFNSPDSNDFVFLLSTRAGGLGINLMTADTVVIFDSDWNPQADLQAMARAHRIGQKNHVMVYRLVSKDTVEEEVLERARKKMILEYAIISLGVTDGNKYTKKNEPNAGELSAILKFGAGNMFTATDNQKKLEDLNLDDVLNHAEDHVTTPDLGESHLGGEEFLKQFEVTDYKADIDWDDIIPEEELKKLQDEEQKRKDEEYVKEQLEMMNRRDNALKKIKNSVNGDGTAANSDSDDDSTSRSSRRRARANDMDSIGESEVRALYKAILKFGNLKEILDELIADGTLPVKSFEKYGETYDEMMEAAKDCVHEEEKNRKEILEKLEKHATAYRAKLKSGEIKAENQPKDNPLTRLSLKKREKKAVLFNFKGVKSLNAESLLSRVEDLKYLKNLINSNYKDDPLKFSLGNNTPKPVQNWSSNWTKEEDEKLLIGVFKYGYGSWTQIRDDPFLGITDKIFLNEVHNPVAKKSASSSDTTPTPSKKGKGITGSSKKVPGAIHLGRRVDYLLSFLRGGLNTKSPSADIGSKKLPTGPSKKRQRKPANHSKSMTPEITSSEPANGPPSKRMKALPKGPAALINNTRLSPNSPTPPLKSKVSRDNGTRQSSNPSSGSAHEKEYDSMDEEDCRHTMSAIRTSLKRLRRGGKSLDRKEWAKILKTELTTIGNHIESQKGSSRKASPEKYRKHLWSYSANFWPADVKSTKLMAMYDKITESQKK

In the case of `CCn1c(C)nnc1CN(C)C1CCN(CCCOC)C1` (stereo unspecified), the Percent Effect is -1.09% in assay [1]; 18.2% in assay [2]; -9.12% in [3]; 4.71% in assay [4]; 3.82% with Trypanosoma cruzi; 6.11% in assay [5]. For the same compound, the Percent Effect in [6] was 11.7%; in the assay filed under Homo sapiens, -2.93%; in assay [7], 7.62%; in assay [8] it was 25.9%; in [9] it was -10.1%.

In the case of `Cc1nc(C)c(C(=O)NCCNC(=O)c2ccc(F)cc2F)s1`, the Percent Effect in [1] is -1.94%; in [2] it was 10.8%; in [3] it was -1.06%; in assay [4] it was 22.4%; in the assay on Trypanosoma cruzi, 5.85%; in assay [5], -4.25%. In addition, the Percent Effect in assay [6] was 15.8%; in the assay filed under Homo sapiens, 16.4%; in assay [7], 8.91%; in [8], 23.2%; in [9], -8.6%.

Take `Cn1cccc1C(=O)NCc1cnc2n1CCN(C(=O)N1CCCC1)C2`: the Percent Effect in [1] was -5.97%; in assay [2] it was 16%; in [3], -1.93%; in assay [4], 4.39%; with Trypanosoma cruzi, 6.18%; in [5] it was -45%. Moreover, the Percent Effect in assay [6] was 7.86%; in the assay filed under Homo sapiens it was 3.79%; in [7], 2.08%; in [8], 12.5%; in assay [9] it was -6.82%.

As to `O=C(O)c1cc(S(=O)(=O)Nc2cc(F)ccc2F)cc2c1OCCO2`, the Percent Effect was -3.9% in assay [1]; -2.63% in assay [2]; 4.03% in assay [3]; 6.95% in [4]; -6.44% in the assay on Trypanosoma cruzi; 3.6% in [5]. Besides, the Percent Effect in [6] was 4.65%; in the assay filed under Homo sapiens, 3.03%; in [7] it was 0.493%; in [8] it was 1.24%; in assay [9], -3.53%.

On to `Cc1nn(C)c(C)c1C1COCCN1C(=O)Cc1cccc(F)c1` (stereo unspecified), for which the Percent Effect in assay [1] is -0.171%; in [2], 13.7%; in [3], -6.33%; in assay [4] it was 3.58%; in the assay on Trypanosoma cruzi, -3.13%; in assay [5], -1.82%. For the same compound, the Percent Effect in [6] was 17.6%; in the assay filed under Homo sapiens it was 33.3%; in [7] it was 1.07%; in [8] it was 5%; in assay [9] it was -4.69%.

For the compound `O=C(CCc1cscn1)N1CCCC(n2ccnc2)C1` (stereo unspecified), the Percent Effect in assay [1] was -6.32%; in assay [2], 1.27%; in assay [3] it was 6.89%; in assay [4] it was -0.321%; in the assay on Trypanosoma cruzi it was -2.36%; in [5], 0.645%. Moreover, the Percent Effect is 0.343% in [6]; -13.2% in the assay filed under Homo sapiens; 8.33% in [7]; 5.06% in [8]; -12.3% in assay [9].

Turning to `CNC(=O)[C@H]1C[C@@H]2CN(C(=O)Nc3ccc(F)cc3)C[C@H]1O2`, the Percent Effect in assay [1] is -1.87%; in assay [2], 13%; in assay [3], 7.85%; in assay [4] it was 4.28%; with Trypanosoma cruzi, 1.28%; in assay [5] it was 9.68%. The Percent Effect in [6] was 9.05%; in the assay listed under Homo sapiens it was 18.3%; in assay [7] it was 7.41%; in assay [8], 16.7%; in [9], -7.08%.

With `COc1cc(CNCc2c(C)nn(C)c2N(C)C)ccc1C`, the Percent Effect in [1] is -4.67%; in assay [2] it was -5.41%; in [3], -13.7%; in assay [4], 2.96%; in the assay on Trypanosoma cruzi it was 1.98%; in [5], -6.41%. Also, the Percent Effect was 3.06% in [6]; -2.21% in the assay listed under Homo sapiens; 5.42% in [7]; 1.24% in [8]; 0.104% in [9].

`COCCO[C@H]1CCN(C(=O)c2ccc[nH]2)[C@H]1Cc1ccncc1`: the Percent Effect was -5.53% in [1]; 0% in assay [2]; 12.9% in assay [3]; 1.19% in [4]; -3.74% with Trypanosoma cruzi; -2.1% in [5]. The Percent Effect was 2.73% in [6]; -2.22% in the assay listed under Homo sapiens; 3.19% in [7]; 6.41% in assay [8]; 0.525% in assay [9].

Turning to `Cc1ccc(-c2nnc(CN3CCOC(Cn4cccn4)C3)o2)cc1` (stereo unspecified), the Percent Effect was -4.11% in assay [1]; 10.1% in [2]; -1.13% in assay [3]; 4.66% in assay [4]; 0.661% with Trypanosoma cruzi; 3.42% in [5]. Further, the Percent Effect in assay [6] is 7.45%; in the assay filed under Homo sapiens, 4.27%; in assay [7], 2.46%; in [8], 11.4%; in assay [9], -5.6%.

`CC(NC1(CNC(=O)Cn2cccn2)CCOCC1)c1ccccc1` (stereo unspecified): the Percent Effect in assay [1] is -5.93%; in [2] it was 13.5%; in assay [3], -3.26%; in assay [4], 21.8%; with Trypanosoma cruzi it was 6.35%; in assay [5], 3.72%. The Percent Effect was 9.01% in assay [6]; -4.77% in the assay filed under Homo sapiens; 0% in [7]; 16.1% in [8]; -5.87% in assay [9].

Values taken from ChEMBL document CHEMBL3988442, “University of Dundee, Small-Polar-MMV Screening Library” (2021).
